Measurements taken from PubChem BioAssay (NCATS).
Results filed as inconclusive are left out. Activity calls are given as the source filed them. Calls come from the whole dose curve; as a rule, active = well fitted inhibition curve with a large enough effect; inconclusive = small, poorly fitted or top-dose-only effect; inactive = flat fitted curve, though single readings scatter.

The compounds below were run on HACAT (assay: qHTS assay to identify novel small-molecules to repurpose for Merkel cell carcinoma treatment (AID 1296009; note: nearly all actives have a fitted effect of over 60% in size)). Settings: MCC and control cell lines, CellTiter-Glo viability, 72 h; at 44.8 µM (top of the series) unless noted.
How it was run: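 Cells were treated for 72 hr at 37 degree celsius with compounds in 8- or 11-point dose response. Viability was read by CellTiter-Glo luminescence, normalized to no-cell (cytotoxicity) and DMSO controls.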

SMILES	outcome
C=CC(C)(O)CC/C=C(\C)C(=O)OC1CC2(C(=O)O)CCC3(C)C(=CCC4C5(C)CCC(OC6OC(COC7OCC(O)C(O)C7O)C(O)C(OC7OCC(O)C(O)C7O)C6OC6OC(CO)C(O)C(O)C6OC6OCC(O)C(O)C6O)C(C)(C)C5CCC43C)C2CC1(C)C (centres undefined)	inactive [at 9.27 µM]
C=C1CC2[C@]3(C)C(=C(O)C(=O)[C@@]2(C)[C@]2(C(=O)OC)C(=O)C(C)OC(=O)[C@@]12C)C(C)(C)C(=O)CC3O (some centres undefined)	inactive [at 17.4 µM]
C=C1CCC(OC(C)=O)C2(C)CC3(O)OC(=O)C(C)=C3CC12 (centres undefined)	inactive
C[C@@H]1CC[C@H]2C(C)(C)[C@H](O)[C@H](O)C[C@]2(C)[C@@]12Cc1c(O)cc3c(c1O2)CNC3=O	inactive
C[C@H]1[C@H](C)CC[C@]2(C(=O)O[C@@H]3O[C@H](CO)[C@@H](O)[C@H](O)[C@H]3O)CC[C@]3(C(=O)O)C(=CCC4[C@@]5(C)CC[C@H](O[C@@H]6O[C@H](CO)[C@@H](O)[C@H](O)[C@H]6O)C(C)(C)C5CC[C@]43C)[C@H]12 (some centres undefined)	inactive [at 9.27 µM]
C1CCN2CC3C[C@@H](CN4CCCC[C@@H]34)[C@H]2C1	inactive
O=C(COc1ccc(Cl)cc1)NC1CCC(NC(=O)COc2ccc(Cl)cc2)CC1 (centres undefined)	inactive
COc1cc(C(O)C(CO)Oc2ccc(CCCO[C@@H]3O[C@@H](C)[C@H](O)[C@@H](O)[C@H]3O)cc2OC)ccc1O (some centres undefined)	inactive [at 17.4 µM]
CC(C)=CC/C=C(/C)[C@H]1CC[C@]2(C)[C@@H]1[C@H](O)CC1[C@@]3(C)CC[C@H](O)C(C)(C)[C@@H]3[C@@H](O[C@@H]3O[C@H](CO)[C@@H](O)[C@H](O)[C@H]3O[C@@H]3O[C@@H](C)[C@H](O)[C@@H](O)[C@H]3O)C[C@]12C (some centres undefined)	inactive [at 17.4 µM]
